# Hits are enriched below; roughly 7.4% of the tested compounds scored in any of these assays.
# Rab9 prom act = activates the Rab9 promoter | Huh7 Rab9 promoter-luciferase reporter, luminescence, 24 h | Potency, µM (top dose mostly 9.22 µM), for inactives: at the highest dose activation, negative = inhibition, usual class: activators | hit rate 2.8% among 320,000; also: % of control where 0% means no effect; nearly all actives have a fitted effect of over 60% in size
#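 Cells were plated at 1500 per well in reduced-serum medium with 10% FBS and left 2 h. Compound in DMSO was then added for 24 h at 37 °C. Reporter signal was read by luminescence after 10 min with luciferase detection reagent.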
# FLuc counter = inhibits or activates purified firefly luciferase, miR-21 counter-screen | P08659 | hit rate 6.9% among 360,000 | purified FLuc, Km substrates, luminescence inhibition | AID 588342 | Potency, µM (titrated, usually from 57.5 µM), without a hit: top-dose activity change, negative = inhibition, usual class: inhibitors;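 also: plate controls were vehicle for no effect and reference inhibitor for full effect; nearly all actives have a fitted effect of over 55% in size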
# Target sequence (P08659 whole entry, looked up): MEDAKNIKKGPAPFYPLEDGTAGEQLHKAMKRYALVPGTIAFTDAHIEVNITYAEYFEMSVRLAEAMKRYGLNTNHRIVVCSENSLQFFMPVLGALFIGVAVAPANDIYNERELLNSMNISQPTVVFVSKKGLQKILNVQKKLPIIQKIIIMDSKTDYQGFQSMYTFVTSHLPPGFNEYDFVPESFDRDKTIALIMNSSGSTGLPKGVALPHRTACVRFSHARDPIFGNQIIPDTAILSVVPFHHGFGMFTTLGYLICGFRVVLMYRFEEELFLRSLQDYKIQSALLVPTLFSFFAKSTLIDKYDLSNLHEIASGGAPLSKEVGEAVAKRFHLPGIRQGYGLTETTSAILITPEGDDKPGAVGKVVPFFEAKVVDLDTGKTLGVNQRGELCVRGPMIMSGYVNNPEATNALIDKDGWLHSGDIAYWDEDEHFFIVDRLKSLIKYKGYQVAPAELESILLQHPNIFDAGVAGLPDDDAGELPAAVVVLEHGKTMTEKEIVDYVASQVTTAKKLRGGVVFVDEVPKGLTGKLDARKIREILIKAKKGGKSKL
#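 Purified P. pyralis luciferase, 10 nM final, with Km-level 10 uM D-luciferin and 10 uM ATP in 50 mM Tris acetate pH 7.5, 10 mM Mg acetate, 0.01% Tween-20, 0.05% BSA; 6-point qHTS titration about 60 µM downward; luminescence read.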
# ELG1 genotox = genotoxicity induction in ELG1-luciferase HEK293T cells. HEK293T ELG1-luciferase reporter, luminescence, 16 h. Potency, µM (doses to about 46 µM), for the others: at the top dose activity change, positive = activation, most hits filed as activators. hit rate 1.3% among 330,000. AID 504466; also: % of control where 0% means no effect; nearly all actives have a fitted effect of over 60% in size
#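 DMSO vehicle served as control against compound-treated ELG1-luciferase HEK293T cells; exposure lasted 16 hr at 37 °C and 5% CO2, followed by ONE-Glo luminescence detection after 30 min.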
# Luc counter = counter-screen: inhibitors of Kinase-Glo firefly luciferase. Q27757. Kinase-Glo luciferase, ATP luminescence, 8 min. Potency, µM (series often up to 38.3 µM), for the others: at the top dose activity change, negative = inhibition, most hits filed as inhibitors. hit rate 0.28% among 200,000; also: % is scaled to controls: 0 for no effect and ±100 for the full control effect; nearly all actives have a fitted effect of over 60% in size
#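 Substrate mix (final 50 mM imidazole pH 7.2, 50 mM KCl, 7 mM MgCl2, 10 uM ATP, 0.01% Tween 20, 0.05% BSA) plus pin-tool compound, then Kinase-Glo detection mix; 8 min ambient, luminescence read.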
# SMN2 splice enh = enhancers of SMN2 splice variant expression | Potency, µM (series often up to 46.1 µM), for inactives: top-dose activity change, positive = activation, usual class: activators | HEK293 SMN2-luciferase splicing reporter, luminescence, 30-36 h | hit rate 2.8% among 210,000; also: % of control where 0% means no effect; nearly all actives have a fitted effect of over 55% in size
#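 HEK293 cells carry an SMN2 […]–luciferase reporter in which exon 7 inclusion puts luciferase in frame. Cells were plated 10-12 h before compound addition, then incubated 30-36 h at 37C. ONE-Glo luminescence was read; sodium butyrate at 4.5 mM final served as control.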
# NPC1 promoter act = NPC1 promoter activation; hit rate 2.4% among 320,000; Potency, µM (highest dose often 9.22 µM), without a hit: top-dose activation, usual class: activators; Huh7 NPC1 promoter luciferase reporter, 24 h; AID 485313; also: % of control where 0% means no effect; nearly all actives have a fitted effect of over 60% in size
#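 Cells: Huh7 expressing luciferase under the NPC1 promoter, 1500/well. Seeded 2 h, compound added, incubated 24 h at 37 °C. Luciferase reagent, 10 min ambient, then luminescence.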
# The depositor's hits bear a star; u = inconclusive; x = no result given; [ ] = dose if it differs, or a comment. Calls follow the shape of the dose curve; as a rule, active = well fitted curve in the direction sought with a large enough effect; inconclusive = small, poorly fitted or top-dose-only effect, or another doubt; inactive = no such curve, though single readings can be large; an effect the other way counts as inactive or inconclusive. Potency is read from the fitted curve at half-maximal effect.
SMILES,Rab9 prom act,FLuc counter,ELG1 genotox,Luc counter,SMN2 splice enh,NPC1 promoter act
CCN=C1S/C(=C\c2ccc(N3CCOCC3)cc2C)C(=O)N1CC,-15%,-9%,-2%,-2%,-12%,-16%
COc1cccc(-c2nnc(SCC(=O)N3CCOCC3)o2)c1,4µM*,u,10%,0%,21%,u
COc1ccccc1NC(=O)Nc1nc(C(C)(C)C)cs1,15%,8.5µM*,-4%,0%,6%,-3%
COc1ccc(/C=C/c2ccc3ccccc3[n+]2C)cc1OC,-11%,17µM*,u,x,x,-4%
CCOc1ccc(NC(=O)c2ccc(-c3nc(COc4ccccc4)c(C)o3)cc2)cc1,x,-5%,x,x,x,x
CCCC(=O)O[C@]1(C(=O)CO)CCC2[C@@H]3CCC4=CC(=O)CC[C@]4(C)C3C(O)C[C@]21C (stereo partly drawn),x,x,x,-7%,17%,x
CC(=O)c1ccc(OCc2ccccc2)c(C)c1O,4%,17µM*,u,14%,u,16%
Cc1oc(CC(C)C)cc1C(=O)Nc1ccc(C(=O)O)cc1,21%,12µM*,-41%,3%,11%,u
CN(C(=O)COC(=O)c1cccc(S(=O)(=O)N(C)c2ccccc2)c1)C1CCCCC1,-1%,u,-1%,x,x,-1%
COc1ccc(-c2nsc(SCC(=O)NCC3CCCO3)n2)cc1 (stereo not drawn),u,15µM*,9%,0%,-24%,11%
Cc1[nH]n(C(N)=S)c(=O)c1N=Nc1cccc(C(F)(F)F)c1,19%[1.84 µM],9.5µM*,5%,x,x,4µM*
Oc1ccc(Br)cc1/C=N/n1cnc2ccccc21,u,8.5µM*,18%,-6%,26%,u
COc1ccc(NC(=O)CSc2nc3ccccc3n2CC(=O)N(C)C2CCCCC2)cc1,x,-16%,x,x,x,x
O=C(C(=O)N1CCN(c2ccc(F)cc2)CC1)c1cn(CC(=O)N2CCOCC2)c2ccccc12,-5%,0%,0%,x,x,0%
COc1cc(NC(=O)c2oc3ccccc3c2C)ccc1NC(=O)c1ccco1,u,5.4µM*,-6%,x,x,25%
COc1ccc(-n2c(=O)c3sc4ccccc4c3n(CC(=O)NCc3ccccc3)c2=O)cc1,x,-2%,x,x,-7%,x
Cc1nn(-c2cccc(Cl)c2)c(Cl)c1/C=N/NC(=O)c1cccs1,17%,0%,u,x,x,4%
COc1ccc(C(=O)N/N=C/c2ccc(OC)c(COc3ccc(F)cc3)c2)cc1,-2%,-8%,-22%,x,x,-6%
C/C(CC1CC2=C(CC1(C)C)C(C)(C)CCC2)=N\NC(N)=S (stereo not drawn),-15%,0%,-13%,-6%,-39%,-13%
C=CCN1C(=O)S/C(=C\c2ccc3c(c2)n(C)c(=O)n3C)C1=O,21%,-13%,u,-3%,u,9%
CC(C)(C)NC(=O)Nc1ccc(Br)cc1,2.5µM*,15µM*,u,x,x,u
Cc1ccc(/C=C/C(=O)NC2=NCCS2)cc1,0.5µM*,1.3µM*,2.9µM*,-3%,0.5µM*,u
Cc1sc2ncn(CC(=O)N(C)c3ccc(C(C)C)cc3)c(=O)c2c1S(=O)(=O)N1CCC(C)CC1,x,-4%,x,x,-6%,x
Cc1nc2nc(NC(=O)c3ccco3)nn2c(C)c1Cl,3.2µM*,u,18µM*,x,x,3.5µM*
CCc1ccc(NC(=O)C2CCCCC2C(=O)O)cc1 (stereo not drawn),-1%,-5%,-1%,5%,-1%,-2%
Cc1nn2c(C)c(C(=O)NCc3ccc(OC(C)C)cc3)cnc2c1-c1ccc(F)cc1,x,-3%,x,x,x,x
Cc1ccc(-c2nc(C#N)c(N3CCC(C)CC3)o2)cc1,0.1µM*,u,3%,x,x,u
Cc1ccc(-n2nnc(-c3cc4ccccc4nc3Cl)n2)cc1,4.5µM*,6µM*,u,x,x,u
CCCOc1ccc(N2C(=O)CC(SCc3nc4ccccc4[nH]3)C2=O)cc1 (stereo not drawn),-10%,1%,0%,0%,x,-5%

# Screens (PubChem)
